Source: PubChem BioAssay
Active and inactive are the calls of the source. Unless noted, the rule behind the calls is not given here.

Experiments:
[1] = A549 cell viability effects, profiling panel, calcein-AM fluorescence, 48 h, basal (AID 1162); settings: higher = more signal; note: test concentration not given here
[2] = adipocyte viability effects, profiling panel, cell-based, 3T3-L1 adipocytes, calcein-AM fluorescence, 48 h, basal (AID 1163); settings: 3T3-L1 adipocytes viability, higher = more signal; note: test concentration not given here
[3] = HepG2 cell viability effects, profiling panel, calcein-AM fluorescence, 48 h, basal (AID 1164); settings: higher = more signal; note: test concentration not given here
[4] = MM1S cell viability effects, profiling panel, calcein-AM fluorescence, 48 h, basal (AID 1165); settings: higher = more signal;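 note: viability of MM1S multiple myeloma cells under basal unstimulated conditions; test concentration not given here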
[5] = basal RPMI8226 viability, no added stimulus, profiling panel, cell-based, calcein-AM fluorescence, 48 h, PK04 Diversity Set (AID 1166); settings: RPMI8226 myeloma viability, higher = more signal;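 note: cells grown under basal conditions without added stimulus; test concentration not given here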
[6] = basal HepG2 mitochondrial membrane potential changes, profiling panel, cell-based, JC-1 fluorescence, 24 h, 100 nL compound (AID 1167); settings: higher = more signal; note: test concentration not given here
[7] = basal 3T3-L1 adipocyte mitochondrial potential changes, profiling panel, cell-based, JC-1 fluorescence, 3T3-L1 adipocytes, 24 h, 100 nL compound (AID 1168); settings: JC-1 mitochondrial fluorescence, higher = more signal, called active from +8 up or from −8 down; note: test concentration not given here
[8] = basal RPMI8226 mitochondrial membrane potential changes, profiling panel, cell-based, JC-1 fluorescence, 24 h, 100 nL compound (AID 1169); settings: RPMI8226 myeloma, JC-1 mitochondrial potential fluorescence, higher = more signal; note: test concentration not given here
[9] = basal MM1S mitochondrial membrane potential changes, profiling panel, cell-based, JC-1 fluorescence, 24 h, 100 nL compound (AID 1170); settings: higher = more signal; note: test concentration not given here
[10] = A549 lung cancer cell viability effects, profiling panel, resazurin fluorescence, 24 h, PK04 Diversity Set (AID 1171); settings: higher = more signal, called active from +8 up or from −8 down; note: test concentration not given here
[11] = HepG2 liver cancer cell viability effects, profiling panel, resazurin fluorescence, 24 h, PK04 Diversity Set (AID 1172); settings: higher = more signal; note: test concentration not given here
[12] = basal S. cerevisiae growth modulation, no modifier, primary screen, OD600, strain BY4716, 24 h, basal condition (AID 1173); settings: OD600, 24 h, higher = more signal, called active from +8 up or from −8 down
[13] = MM1S myeloma cell viability, profiling panel, resazurin fluorescence, basal, 24 h, PK04 Diversity Set (AID 1174); settings: higher = more signal, called active from +8 up or from −8 down;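 note: MM1S multiple myeloma cell line; test concentration not given here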
[14] = biological target: Dihydroorotate dehydrogenase (quinone), mitochondrial (Plasmodium falciparum (isolate 3D7)) (UniProt Q08210); assay: PfDHODH enzyme inhibitors, primary screen, biochemical, C-terminal His tag, absorbance 600 nm (AID 1175); settings: DCIP absorbance 600 nm, higher = more signal, called active from +8 up or from −8 down;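 note: recombinant parasite enzyme with a five histidine tag at its C terminus; test concentration not given here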
[15] = P. aeruginosa biofilm formation inhibitors, primary screen, strain PAO1, LB-PBS medium, absorbance 600 nm (AID 1176); note: test concentration not given here; settings: P. aeruginosa PAO1 growth/biofilm, A600, 12 h; higher = more signal
[16] = S. cerevisiae RM11-1a growth modifiers, primary screen, strain RM11-1a, OD600, basal, 24 h (AID 1177); settings: OD600, 24 h, higher = more signal, called active from +8 up or from −8 down;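 note: cultures grown under basal conditions with no added stressor; test concentration not given here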
[17] = E. coli acrAB mutant growth effects, primary screen, E. coli filamentation inducers, strain DRC39, OD650, 24 h (AID 1178); settings: higher = more signal, called active from +8 up or from −8 down;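 note: growth measured as culture turbidity by optical density at 650 nm; test concentration not given here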
[18] = E. coli acrAB mutant growth effects, primary screen, E. coli filamentation inducers, strain DRC39, OD650, 48 h (AID 1179);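 note: screen aims at cell division blockers that make cells filament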; settings: E. coli DRC39 delta-acrAB growth, higher = more signal, called active from +8 up or from −8 down
[19] = RPMI8226 myeloma cell viability, profiling panel, resazurin fluorescence, basal, 24 h, PK04 Diversity Set (AID 1180); settings: higher = more signal;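 note: RPMI8826 multiple myeloma cell line at 5000 cells per well; test concentration not given here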
[20] = biological target: E3 ubiquitin-protein ligase XIAP (Homo sapiens) (UniProt P98170); assay: XIAP binders, primary screen, biophysical, small-molecule microarray, fluorescence 635 nm (AID 1181); settings: small-molecule microarray binding, higher = more signal;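 note: score merges 667 nm emission and signal to noise over triplicate slides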
E3 ubiquitin-protein ligase XIAP (Homo sapiens), sequence (P98170 whole entry, looked up): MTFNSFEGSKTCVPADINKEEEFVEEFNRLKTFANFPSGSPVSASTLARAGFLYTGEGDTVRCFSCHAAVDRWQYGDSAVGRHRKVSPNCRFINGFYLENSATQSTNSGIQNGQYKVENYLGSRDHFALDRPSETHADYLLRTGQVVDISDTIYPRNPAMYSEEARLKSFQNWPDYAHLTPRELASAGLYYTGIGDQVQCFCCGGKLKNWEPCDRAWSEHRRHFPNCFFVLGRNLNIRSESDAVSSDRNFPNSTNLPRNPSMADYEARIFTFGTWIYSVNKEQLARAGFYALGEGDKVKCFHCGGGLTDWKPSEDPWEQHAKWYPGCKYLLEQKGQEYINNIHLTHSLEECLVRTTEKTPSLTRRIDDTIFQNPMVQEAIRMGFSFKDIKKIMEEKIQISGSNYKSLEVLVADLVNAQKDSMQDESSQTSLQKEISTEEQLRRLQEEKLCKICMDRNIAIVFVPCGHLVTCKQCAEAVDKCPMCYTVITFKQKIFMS

Dihydroorotate dehydrogenase (quinone), mitochondrial (Plasmodium falciparum (isolate 3D7)), sequence (Q08210 whole entry, looked up): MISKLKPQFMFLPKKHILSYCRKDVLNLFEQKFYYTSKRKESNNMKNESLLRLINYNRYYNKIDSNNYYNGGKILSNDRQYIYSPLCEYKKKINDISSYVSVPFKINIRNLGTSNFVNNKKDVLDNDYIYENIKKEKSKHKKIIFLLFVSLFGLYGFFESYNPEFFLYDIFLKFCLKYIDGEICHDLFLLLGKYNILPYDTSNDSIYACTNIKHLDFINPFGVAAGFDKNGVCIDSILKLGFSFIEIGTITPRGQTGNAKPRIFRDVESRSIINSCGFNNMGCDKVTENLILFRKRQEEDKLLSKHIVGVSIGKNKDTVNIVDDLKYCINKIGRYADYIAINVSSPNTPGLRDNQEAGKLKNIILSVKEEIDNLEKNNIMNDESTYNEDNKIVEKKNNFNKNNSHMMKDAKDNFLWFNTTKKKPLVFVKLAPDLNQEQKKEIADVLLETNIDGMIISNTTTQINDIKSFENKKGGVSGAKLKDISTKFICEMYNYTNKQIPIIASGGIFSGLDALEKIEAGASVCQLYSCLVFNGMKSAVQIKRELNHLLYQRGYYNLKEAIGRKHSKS

Structure (SMILES)	z-score [1]	z-score [2]	z-score [3]	z-score [4]	z-score [5]	z-score [6]	z-score [7]	z-score [8]	z-score [9]	z-score [10]	z-score [11]	z-score [12]	z-score [13]	composite z-score [14]	z-score [15]	z-score [16]	z-score [17]	z-score [18]	z-score [19]	composite z-score [20]
OCc1ccc(-c2cc[n+](Cc3cccc(OC(F)(F)F)c3)cc2)cc1	-1.19	0.983	-0.52	0.47	-0.483	-0.628	0.296 (inactive)	-0.672	-0.704	-0.395 (inactive)	-0.0785	-0.615 (inactive)	-0.297 (inactive)	-5.09 (inactive)	0.282 (inactive)	-0.327 (inactive)	0.188 (inactive)	0.147 (inactive)	-0.784	0.222
COCCCNC(=O)[C@@]1(C)c2ccccc2C(=O)N(c2ccc(C)cn2)[C@H]1c1ccc(CO)cc1	-0.255	-1.13	-0.956	-0.0048	-0.857	-0.587	0.285 (inactive)	0.054	-0.295	0.999 (inactive)	0.361	-0.156 (inactive)	-0.321 (inactive)	0.0772 (inactive)	0.112 (inactive)	-0.795 (inactive)	-0.0985 (inactive)	-0.087 (inactive)	0.157	0.286
COC(=O)[C@@]1(Cc2ccccc2)[C@H]2c3cc(C(=O)N(C)C)n(Cc4ccc(O)c(OC)c4)c3C[C@H]2CN1C(=O)c1ccccc1	-0.927	1.68	0.0419	-0.494	-1.26	2.19	-0.485 (inactive)	-0.671	-1.47	0.349 (inactive)	0.563	1.12 (inactive)	0.301 (inactive)	-2.88 (inactive)	1.47 (inactive)	0.458 (inactive)	-0.846 (inactive)	0.202 (inactive)	-1.24	0.0422
CN1C(=O)C2C=CC(C(O)c3cccc4ccccc34)N(NC(=O)OC(C)(C)C)C2C1=O (stereo not given)	-0.927	-0.0679	-0.559	-0.248	-1.49	-2.24	-0.532 (inactive)	0.219	0.437	-0.195 (inactive)	-1.12	-3.8 (inactive)	-0.776 (inactive)	-0.878 (inactive)	0.378 (inactive)	-0.0808 (inactive)	-0.555 (inactive)	-0.403 (inactive)	-0.693	0.156
CN(C)C(=O)[C@@]1(CCS(=O)(=O)c2ccccc2)N=C(c2ccc(OCCCO)cc2)O[C@H]1c1ccccc1CN=[N+]=[N-]	1.29	0.828	-0.294	-0.582	-0.314	0.548	-0.264 (inactive)	-0.114	-1.31	0.712 (inactive)	1.01	-1.19 (inactive)	0.958 (inactive)	0.307 (inactive)	-0.385 (inactive)	-0.791 (inactive)	1.13 (inactive)	0.802 (inactive)	0.251	-0.0381
[N-]=[N+]=Nc1ccccc1[C@H]1OC(c2ccc(OCCCO)cc2)=N[C@@]1(Cc1ccccc1)C(=O)NCc1ccccc1	-1.16	0.491	-1.07	-1.04	-3.84	0.671	-1.17 (inactive)	-1.16	-2.17	-1.56 (inactive)	-0.171	-1.95 (inactive)	-3.89 (inactive)	0.928 (inactive)	0.124 (inactive)	-0.947 (inactive)	2.01 (inactive)	1.76 (inactive)	-3.99	0.0917
CC(C)C[C@@H]1NC(=O)[C@@H]2C[C@H](C(=O)NCCCC[N+](C)(C)C)[C@H](c3cccc(OCCO)c3)N2C1=O	-0.316	-0.0337	-0.75	-1.3	-0.122	-1.16	-0.915 (inactive)	0.789	-0.132	-0.331 (inactive)	-3.45	1.45 (inactive)	-0.986 (inactive)	-29 (active)	1.3 (inactive)	0.958 (inactive)	-0.234 (inactive)	-0.667 (inactive)	-1.16	-0.127
COc1ccc([Si](C)(C)[C@@H]2[C@@H](CCO)O[C@]3(C(=O)N(Cc4ccccc4)c4ccc(N5CCCCC5=O)cc43)[C@H]2C)cc1	-0.887	2.07	-1.02	-1.58	-4.08	0.311	-0.258 (inactive)	-0.776	-0.786	-1.88 (inactive)	-1.62	0.86 (inactive)	-3.11 (inactive)	-2.04 (inactive)	-0.565 (inactive)	3.49 (inactive)	-0.277 (inactive)	-0.18 (inactive)	-2.29	-0.0826
Cc1ccc(S[C@]2(C(=O)NCC(C)C)CC(=O)N(C3CCCCC3)[C@@H]2c2ccc(CO)cc2I)cc1	-0.62	-0.395	-0.885	-3.28	-3.46	0.752	0.49 (inactive)	-0.947	0.0655	1.3 (inactive)	0.33	-1.05 (inactive)	0.0989 (inactive)	-0.0804 (inactive)	-0.81 (inactive)	-0.115 (inactive)	0.12 (inactive)	0.598 (inactive)	-0.693	-0.0559
CCCCC(=C=CC[C@H](O)c1ccccc1OCCO)C[C@H](O)c1ccccn1	0.747	-0.547	1.04	0.7	-0.327	0.21	0.589 (inactive)	-0.45	-1.14	0.412 (inactive)	0.973	-1.8 (inactive)	0.843 (inactive)	-1.36 (inactive)	0.0235 (inactive)	0.0401 (inactive)	0.917 (inactive)	0.726 (inactive)	1.13	0.104
CC(=O)NCCCC[C@@H]1NC(=O)[C@H]2C[C@@H](C(=O)NCCCCCN)[C@@H](c3cccc(OCCO)c3)N2C1=O	-0.0064	0.352	0.491	0.701	0.948	0.0469	0.408 (inactive)	-0.38	0.155	1.1 (inactive)	0.382	-1.74 (inactive)	1.18 (inactive)	-0.613 (inactive)	0.0904 (inactive)	-1.1 (inactive)	1.03 (inactive)	1.24 (inactive)	1.5	-0.02
CC(C)CCC[C@@H](C)[C@H]1CC[C@@]2(C)C3=C(CC[C@]12C)[C@@]1(C)CC[C@H](OC(=O)c2ccc(N)cc2)C(C)(C)C1CC3 (stereo not given in full)	1.22	0.187	1.06	-0.169	0.814	0.703	0.335 (inactive)	-0.064	-0.0494	-0.16 (inactive)	-0.322	-0.863 (inactive)	0.467 (inactive)	-2.03 (inactive)	0.589 (inactive)	-2.11 (inactive)	0.965 (inactive)	1.16 (inactive)	0.826	0.45
COc1cccc(C[C@H]2C[C@@H](CO[Si](C(C)C)(C(C)C)C(C)C)N3C(=O)[C@]4(C(C)=O)O[C@]23[C@H]2C(=O)N(C)C(=O)[C@H]24)c1	-2.16	-0.206	-3.45	-2.93	-4.26	1.49	0.207 (inactive)	-1.05	-1.96	-1.41 (inactive)	-1.03	2.01 (inactive)	-0.713 (inactive)	0.564 (inactive)	1.32 (inactive)	0.979 (inactive)	-0.356 (inactive)	-0.152 (inactive)	-2.81	0.0264
CCCCC(O)C1C=CC2C(=O)N(Cc3ccccc3)C(=O)C2N1n1cnnc1 (stereo not given)	-1.15	0.845	-0.189	0.179	-0.458	0.135	-0.942 (inactive)	-0.874	-1.26	0.164 (inactive)	-1.23	0.0393 (inactive)	-0.748 (inactive)	0.504 (inactive)	0.148 (inactive)	-0.601 (inactive)	-0.395 (inactive)	-0.436 (inactive)	-0.409	0.0937
O=C1NC(=O)C2C1C=CC(C(O)c1ccc(-c3ccccc3)s1)N2Nc1ccccn1 (stereo not given)	-0.275	-0.456	-0.538	-0.0747	-0.642	-1.85	-0.544 (inactive)	-0.115	-0.371	-0.842 (inactive)	-1.04	1.14 (inactive)	-1.12 (inactive)	1.24 (inactive)	1.23 (inactive)	0.347 (inactive)	0.547 (inactive)	0.193 (inactive)	-1.17	0.549
COc1ccc(CCNC(=O)[C@@H]2c3ccccc3C(=O)N(Cc3ccccc3C(F)(F)F)[C@H]2c2ccc(CO)cc2)cc1	0.0059	-0.513	0.106	-0.601	-0.0978	1.2	0.996 (inactive)	-0.667	0.00958	2.22 (inactive)	0.743	0.415 (inactive)	0.711 (inactive)	0.717 (inactive)	-0.77 (inactive)	1.51 (inactive)	0.709 (inactive)	0.633 (inactive)	0.837	0.0819
O=C1NC(=O)C2C1C=CC(C(O)c1ccc3c(c1)OCO3)N2Nc1ccc(Cl)cc1Cl (stereo not given)	-0.713	-0.638	-1.22	-2.41	-1.99	-2.87	-0.748 (inactive)	-0.103	-0.339	-0.233 (inactive)	-0.996	-14 (active)	-1.33 (inactive)	-0.703 (inactive)	1.38 (inactive)	-0.101 (inactive)	-0.145 (inactive)	-2.73 (inactive)	-0.93	0.205
